Holding throughout (test): DAPPL (digital affinity profiling via proximity ligation, sequencing); 10 mM Tris-HCl pH 7.5, 50 mM NaCl, 1 mM DTT, 4% glycerol, room temperature, 30 min; GST-TFs on glutathione beads, 16-mer random dsDNA library, 0.1% formaldehyde crosslink after washing; high values mean tight binding
One test deals with T1, FEV (Homo sapiens, UniProt Q99581 1-238).
T1 sequence: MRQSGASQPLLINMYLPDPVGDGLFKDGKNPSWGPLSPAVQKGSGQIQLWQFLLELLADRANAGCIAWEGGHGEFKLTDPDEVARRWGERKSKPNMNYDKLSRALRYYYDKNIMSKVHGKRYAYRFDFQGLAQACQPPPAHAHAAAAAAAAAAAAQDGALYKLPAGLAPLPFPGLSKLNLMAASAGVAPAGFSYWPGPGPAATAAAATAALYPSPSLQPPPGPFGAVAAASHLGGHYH
The note with it: protein: recombinant; tags: N-terminal GST; dsDNA, one strand shown. The essentials:
(§1)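 After expression in yeast as GST fusions, human transcription factors were bound to glutathione beads, DNA-barcoded and mixed with a tag-only sample. The pools were incubated with 200 nmole of a 16-mer random double-stranded DNA library in Tris/NaCl/DTT/glycerol buffer (30 min, room temperature), washed and crosslinked with 0.1% formaldehyde. Proximity ligation with BsaI/T4 ligase ran for 1 h at 37 °C, before PCR amplification and sequencing on an Illumina NextSeq500. Binding signal is a hexamer's read frequency for a factor divided by its frequency for the tag-only sample.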

For the next test, the target named is ETV5 (Homo sapiens, UniProt P41161 1-510). Particulars: protein: recombinant; tags: N-terminal GST; dsDNA, one strand shown. The gist of the method:
as §1

Another test deals with HSF1 (Homo sapiens, UniProt Q00613 1-529). The note with it: protein: recombinant; tags: N-terminal GST; chain copies: 3; dsDNA, one strand shown. The essentials:
as §1

Another test addresses T2, SPIC (Homo sapiens, UniProt Q8N5J4 1-248).
T2 sequence: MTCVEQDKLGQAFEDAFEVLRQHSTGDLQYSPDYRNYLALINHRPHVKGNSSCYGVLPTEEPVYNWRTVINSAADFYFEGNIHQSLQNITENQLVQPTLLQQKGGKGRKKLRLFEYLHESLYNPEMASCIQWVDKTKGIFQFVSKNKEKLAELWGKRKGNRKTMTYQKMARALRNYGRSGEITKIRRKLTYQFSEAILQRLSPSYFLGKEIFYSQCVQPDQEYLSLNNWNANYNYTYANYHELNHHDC
Particulars: protein: recombinant; tags: N-terminal GST; dsDNA, one strand shown. The gist of the method:
as §1

The next test has as its target ELF4 (Homo sapiens, UniProt Q99607 1-663). The note with it: protein: recombinant; tags: N-terminal GST; dsDNA, one strand shown. The essentials: as §1
The target of a further test is T3, ELK4 (Homo sapiens, UniProt P28324-2 1-405).
T3 sequence: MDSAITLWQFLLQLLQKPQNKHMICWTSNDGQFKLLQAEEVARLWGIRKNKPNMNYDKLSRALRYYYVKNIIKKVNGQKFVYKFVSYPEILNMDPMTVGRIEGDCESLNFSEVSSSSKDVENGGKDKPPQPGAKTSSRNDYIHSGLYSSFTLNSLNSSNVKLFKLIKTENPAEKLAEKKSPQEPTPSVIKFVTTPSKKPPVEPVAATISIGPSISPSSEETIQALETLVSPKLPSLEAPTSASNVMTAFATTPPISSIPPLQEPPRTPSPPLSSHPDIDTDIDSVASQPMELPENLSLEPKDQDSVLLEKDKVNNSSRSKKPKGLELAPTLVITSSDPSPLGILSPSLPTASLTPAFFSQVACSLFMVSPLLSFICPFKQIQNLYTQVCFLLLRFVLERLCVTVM
The note with it: protein: recombinant; tags: N-terminal GST; dsDNA, one strand shown. The gist of the method: as §1

Another test has as its target T4, ETV2 (Homo sapiens, UniProt O00321 1-342).
T4 sequence: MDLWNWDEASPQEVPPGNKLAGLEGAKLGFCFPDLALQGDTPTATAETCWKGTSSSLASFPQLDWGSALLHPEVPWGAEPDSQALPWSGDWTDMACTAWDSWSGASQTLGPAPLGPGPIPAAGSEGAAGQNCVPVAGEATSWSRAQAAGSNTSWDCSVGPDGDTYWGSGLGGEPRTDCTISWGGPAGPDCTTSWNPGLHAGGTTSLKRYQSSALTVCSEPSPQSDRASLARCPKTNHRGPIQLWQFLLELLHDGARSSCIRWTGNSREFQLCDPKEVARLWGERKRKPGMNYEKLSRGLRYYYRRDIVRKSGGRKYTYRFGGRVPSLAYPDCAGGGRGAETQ
The note with it: protein: recombinant; tags: N-terminal GST; dsDNA, one strand shown. The essentials: as §1

In the next test the target is T5, ELF3 (Homo sapiens, UniProt P78545 1-371).
T5 sequence: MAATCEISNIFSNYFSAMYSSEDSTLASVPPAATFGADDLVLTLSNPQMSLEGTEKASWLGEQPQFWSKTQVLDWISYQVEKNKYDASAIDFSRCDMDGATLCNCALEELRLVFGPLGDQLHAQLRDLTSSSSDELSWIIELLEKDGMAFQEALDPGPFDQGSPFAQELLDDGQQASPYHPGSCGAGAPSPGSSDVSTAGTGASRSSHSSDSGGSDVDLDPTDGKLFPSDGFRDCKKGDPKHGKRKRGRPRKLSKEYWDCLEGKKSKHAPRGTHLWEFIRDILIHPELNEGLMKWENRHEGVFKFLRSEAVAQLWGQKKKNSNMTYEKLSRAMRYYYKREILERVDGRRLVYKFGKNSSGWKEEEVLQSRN
Particulars: protein: recombinant; tags: N-terminal GST; dsDNA, one strand shown. The gist of the method:
as §1

In a further test the target is CRX (Homo sapiens, UniProt O43186 1-299). The note with it: protein: recombinant; tags: N-terminal GST; dsDNA, one strand shown. The gist of the method: as §1
Chain of CRX (O43186 whole entry): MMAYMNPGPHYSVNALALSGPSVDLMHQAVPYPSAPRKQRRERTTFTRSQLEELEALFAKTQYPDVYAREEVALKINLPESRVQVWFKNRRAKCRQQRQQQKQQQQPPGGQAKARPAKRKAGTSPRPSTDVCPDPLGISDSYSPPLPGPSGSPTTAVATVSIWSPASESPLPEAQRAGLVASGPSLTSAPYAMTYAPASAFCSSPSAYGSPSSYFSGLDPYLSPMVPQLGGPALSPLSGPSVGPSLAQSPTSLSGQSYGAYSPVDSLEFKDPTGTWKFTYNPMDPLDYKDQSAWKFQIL
In another test the target is ETV1 (Homo sapiens, UniProt P50549 1-477). Particulars: protein: recombinant; tags: N-terminal GST; dsDNA, one strand shown. The essentials:
as §1

Chain of ETV1 (P50549 whole entry): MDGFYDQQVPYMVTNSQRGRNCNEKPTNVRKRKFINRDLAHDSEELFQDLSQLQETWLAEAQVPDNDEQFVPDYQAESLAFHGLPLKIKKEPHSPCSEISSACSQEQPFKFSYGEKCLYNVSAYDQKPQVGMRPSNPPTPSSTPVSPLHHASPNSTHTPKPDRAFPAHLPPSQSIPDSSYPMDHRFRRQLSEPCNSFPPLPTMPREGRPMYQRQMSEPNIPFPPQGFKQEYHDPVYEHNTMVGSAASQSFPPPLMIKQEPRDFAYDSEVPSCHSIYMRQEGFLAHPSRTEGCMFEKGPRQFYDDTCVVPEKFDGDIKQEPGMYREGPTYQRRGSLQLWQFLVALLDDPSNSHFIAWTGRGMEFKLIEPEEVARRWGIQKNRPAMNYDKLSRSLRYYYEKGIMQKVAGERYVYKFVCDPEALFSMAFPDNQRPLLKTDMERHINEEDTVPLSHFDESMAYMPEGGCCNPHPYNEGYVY
Chain of ETV5 (P41161 whole entry): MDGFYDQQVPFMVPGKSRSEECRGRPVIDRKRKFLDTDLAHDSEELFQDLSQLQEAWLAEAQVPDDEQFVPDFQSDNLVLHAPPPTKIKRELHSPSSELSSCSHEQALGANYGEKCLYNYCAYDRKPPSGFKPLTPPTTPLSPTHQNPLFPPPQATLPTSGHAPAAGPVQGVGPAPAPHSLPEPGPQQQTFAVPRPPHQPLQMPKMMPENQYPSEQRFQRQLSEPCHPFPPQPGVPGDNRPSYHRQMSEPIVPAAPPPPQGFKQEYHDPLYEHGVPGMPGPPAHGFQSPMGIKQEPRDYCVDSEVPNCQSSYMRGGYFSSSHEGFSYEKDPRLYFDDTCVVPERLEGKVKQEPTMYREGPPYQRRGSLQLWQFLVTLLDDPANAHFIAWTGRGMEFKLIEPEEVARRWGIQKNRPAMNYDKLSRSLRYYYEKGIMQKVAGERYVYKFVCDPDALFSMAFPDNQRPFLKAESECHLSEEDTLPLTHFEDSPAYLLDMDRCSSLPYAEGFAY
Chain of HSF1 (Q00613 whole entry): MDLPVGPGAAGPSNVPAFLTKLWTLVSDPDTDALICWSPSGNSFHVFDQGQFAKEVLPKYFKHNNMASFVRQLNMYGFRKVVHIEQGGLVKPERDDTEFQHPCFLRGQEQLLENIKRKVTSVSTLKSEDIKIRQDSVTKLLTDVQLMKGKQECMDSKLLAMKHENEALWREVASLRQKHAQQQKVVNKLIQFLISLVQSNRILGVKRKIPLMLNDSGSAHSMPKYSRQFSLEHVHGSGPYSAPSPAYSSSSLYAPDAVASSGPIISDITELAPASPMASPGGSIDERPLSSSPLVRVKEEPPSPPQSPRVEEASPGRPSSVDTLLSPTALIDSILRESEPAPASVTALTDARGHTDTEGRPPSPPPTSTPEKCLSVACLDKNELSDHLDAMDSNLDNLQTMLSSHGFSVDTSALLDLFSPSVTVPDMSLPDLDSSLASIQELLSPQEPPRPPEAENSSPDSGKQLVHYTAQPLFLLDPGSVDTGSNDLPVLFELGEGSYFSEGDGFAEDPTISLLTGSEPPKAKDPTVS
Chain of ELF4 (Q99607 whole entry): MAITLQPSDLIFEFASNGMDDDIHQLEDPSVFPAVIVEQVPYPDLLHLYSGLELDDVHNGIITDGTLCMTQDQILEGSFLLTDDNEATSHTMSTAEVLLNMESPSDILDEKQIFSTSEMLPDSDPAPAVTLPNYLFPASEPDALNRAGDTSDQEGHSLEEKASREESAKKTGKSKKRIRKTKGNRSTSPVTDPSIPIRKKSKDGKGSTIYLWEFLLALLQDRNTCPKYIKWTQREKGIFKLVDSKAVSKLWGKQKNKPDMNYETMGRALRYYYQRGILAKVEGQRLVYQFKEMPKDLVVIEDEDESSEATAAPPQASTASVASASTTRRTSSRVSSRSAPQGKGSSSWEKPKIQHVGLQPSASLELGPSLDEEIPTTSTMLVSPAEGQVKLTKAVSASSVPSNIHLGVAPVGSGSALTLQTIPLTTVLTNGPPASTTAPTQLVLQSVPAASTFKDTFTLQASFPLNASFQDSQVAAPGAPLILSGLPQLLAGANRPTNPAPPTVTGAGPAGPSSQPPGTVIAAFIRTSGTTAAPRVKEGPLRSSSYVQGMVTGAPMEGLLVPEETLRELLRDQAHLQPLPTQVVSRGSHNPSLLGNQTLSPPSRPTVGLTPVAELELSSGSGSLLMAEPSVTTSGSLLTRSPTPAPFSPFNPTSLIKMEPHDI

In the case of ACTCTC, the binding signal in the test with FEV was 1.42 fold enrichment (6-mer frequency, TF over GST control); with ETV5 it was 1.42 fold enrichment (6-mer frequency, TF over GST control); in the test with HSF1 it was 1.55 fold enrichment (6-mer frequency, TF over GST control); in the test with SPIC, 1.47 fold enrichment (6-mer frequency, TF over GST control); with ELF4, 1.49 fold enrichment (6-mer frequency, TF over GST control); with ELK4, 1.55 fold enrichment (6-mer frequency, TF over GST control). The binding signal with ETV2 is 1.39 fold enrichment (6-mer frequency, TF over GST control); with ELF3 it was 1.88 fold enrichment (6-mer frequency, TF over GST control); with CRX it was 1.31 fold enrichment (6-mer frequency, TF over GST control); in the test with ETV1 it was 1.53 fold enrichment (6-mer frequency, TF over GST control).
For the sequence TTGTGG, the binding signal in the test with FEV is 1.27 fold enrichment (6-mer frequency, TF over GST control); in the test with ETV5, 1.41 fold enrichment (6-mer frequency, TF over GST control); in the test with HSF1 it was 1.37 fold enrichment (6-mer frequency, TF over GST control); with SPIC, 1.44 fold enrichment (6-mer frequency, TF over GST control); in the test with ELF4, 1.51 fold enrichment (6-mer frequency, TF over GST control); with ELK4 it was 1.35 fold enrichment (6-mer frequency, TF over GST control). In addition, the binding signal with ETV2 is 1.29 fold enrichment (6-mer frequency, TF over GST control); with ELF3, 1.34 fold enrichment (6-mer frequency, TF over GST control); in the test with CRX, 1.46 fold enrichment (6-mer frequency, TF over GST control); with ETV1 it was 1.27 fold enrichment (6-mer frequency, TF over GST control).
Take ATGGCA: the binding signal is 1.44 fold enrichment (6-mer frequency, TF over GST control) with FEV; 1.28 fold enrichment (6-mer frequency, TF over GST control) in the test with ETV5; 1.1 fold enrichment (6-mer frequency, TF over GST control) with HSF1; 1.21 fold enrichment (6-mer frequency, TF over GST control) in the test with SPIC; 1.2 fold enrichment (6-mer frequency, TF over GST control) with ELF4; 1.15 fold enrichment (6-mer frequency, TF over GST control) with ELK4. Further, the binding signal with ETV2 was 1.31 fold enrichment (6-mer frequency, TF over GST control); in the test with ELF3 it was 1.28 fold enrichment (6-mer frequency, TF over GST control); with CRX, 1.11 fold enrichment (6-mer frequency, TF over GST control); with ETV1, 1.27 fold enrichment (6-mer frequency, TF over GST control).
ACTATT: the binding signal in the test with FEV is 1.25 fold enrichment (6-mer frequency, TF over GST control); with ETV5, 1.22 fold enrichment (6-mer frequency, TF over GST control); with HSF1 it was 1.33 fold enrichment (6-mer frequency, TF over GST control); in the test with SPIC, 1.44 fold enrichment (6-mer frequency, TF over GST control); in the test with ELF4, 1.3 fold enrichment (6-mer frequency, TF over GST control); with ELK4, 1.35 fold enrichment (6-mer frequency, TF over GST control). In addition, the binding signal with ETV2 was 1.31 fold enrichment (6-mer frequency, TF over GST control); in the test with ELF3 it was 1.32 fold enrichment (6-mer frequency, TF over GST control); in the test with CRX it was 1.28 fold enrichment (6-mer frequency, TF over GST control); with ETV1, 1.28 fold enrichment (6-mer frequency, TF over GST control).
Consider CTTTTC, for which the binding signal with FEV was 1.39 fold enrichment (6-mer frequency, TF over GST control); in the test with ETV5, 1.44 fold enrichment (6-mer frequency, TF over GST control); with HSF1, 1.5 fold enrichment (6-mer frequency, TF over GST control); with SPIC, 1.45 fold enrichment (6-mer frequency, TF over GST control); with ELF4, 1.43 fold enrichment (6-mer frequency, TF over GST control); in the test with ELK4, 1.49 fold enrichment (6-mer frequency, TF over GST control). The binding signal with ETV2 was 1.48 fold enrichment (6-mer frequency, TF over GST control); with ELF3, 1.48 fold enrichment (6-mer frequency, TF over GST control); with CRX, 1.25 fold enrichment (6-mer frequency, TF over GST control); with ETV1 it was 1.4 fold enrichment (6-mer frequency, TF over GST control).
For GACTCT, the binding signal with FEV is 1.32 fold enrichment (6-mer frequency, TF over GST control); with ETV5, 1.26 fold enrichment (6-mer frequency, TF over GST control); with HSF1, 1.26 fold enrichment (6-mer frequency, TF over GST control); with SPIC, 1.55 fold enrichment (6-mer frequency, TF over GST control); in the test with ELF4 it was 1.29 fold enrichment (6-mer frequency, TF over GST control); with ELK4, 1.28 fold enrichment (6-mer frequency, TF over GST control). The binding signal is 1.26 fold enrichment (6-mer frequency, TF over GST control) with ETV2; 1.28 fold enrichment (6-mer frequency, TF over GST control) with ELF3; 1.13 fold enrichment (6-mer frequency, TF over GST control) with CRX; 1.32 fold enrichment (6-mer frequency, TF over GST control) in the test with ETV1.
With TGTTAA, the binding signal is 1.1 fold enrichment (6-mer frequency, TF over GST control) with FEV; 1.05 fold enrichment (6-mer frequency, TF over GST control) with ETV5; 1.3 fold enrichment (6-mer frequency, TF over GST control) in the test with HSF1; 1.19 fold enrichment (6-mer frequency, TF over GST control) with SPIC; 1.17 fold enrichment (6-mer frequency, TF over GST control) with ELF4; 1.16 fold enrichment (6-mer frequency, TF over GST control) with ELK4. Moreover, the binding signal with ETV2 was 1.06 fold enrichment (6-mer frequency, TF over GST control); with ELF3, 1.24 fold enrichment (6-mer frequency, TF over GST control); with CRX, 1.67 fold enrichment (6-mer frequency, TF over GST control); in the test with ETV1 it was 1.13 fold enrichment (6-mer frequency, TF over GST control).
